# How the values were obtained:
# [1] = target: Bromodomain-containing protein 4 (Homo sapiens) (UniProt O60885); conditions: Compound concentration 20.0 uM, Protein concentration 2.0 uM, Result type QC Liability
# [2] = target: T1, Transcription intermediary factor 1-alpha (Homo sapiens) (UniProt O15164); conditions: Compound concentration 20.0 uM, Protein concentration 2.0 uM, Result type QC Liability
# T1 sequence (whole entry): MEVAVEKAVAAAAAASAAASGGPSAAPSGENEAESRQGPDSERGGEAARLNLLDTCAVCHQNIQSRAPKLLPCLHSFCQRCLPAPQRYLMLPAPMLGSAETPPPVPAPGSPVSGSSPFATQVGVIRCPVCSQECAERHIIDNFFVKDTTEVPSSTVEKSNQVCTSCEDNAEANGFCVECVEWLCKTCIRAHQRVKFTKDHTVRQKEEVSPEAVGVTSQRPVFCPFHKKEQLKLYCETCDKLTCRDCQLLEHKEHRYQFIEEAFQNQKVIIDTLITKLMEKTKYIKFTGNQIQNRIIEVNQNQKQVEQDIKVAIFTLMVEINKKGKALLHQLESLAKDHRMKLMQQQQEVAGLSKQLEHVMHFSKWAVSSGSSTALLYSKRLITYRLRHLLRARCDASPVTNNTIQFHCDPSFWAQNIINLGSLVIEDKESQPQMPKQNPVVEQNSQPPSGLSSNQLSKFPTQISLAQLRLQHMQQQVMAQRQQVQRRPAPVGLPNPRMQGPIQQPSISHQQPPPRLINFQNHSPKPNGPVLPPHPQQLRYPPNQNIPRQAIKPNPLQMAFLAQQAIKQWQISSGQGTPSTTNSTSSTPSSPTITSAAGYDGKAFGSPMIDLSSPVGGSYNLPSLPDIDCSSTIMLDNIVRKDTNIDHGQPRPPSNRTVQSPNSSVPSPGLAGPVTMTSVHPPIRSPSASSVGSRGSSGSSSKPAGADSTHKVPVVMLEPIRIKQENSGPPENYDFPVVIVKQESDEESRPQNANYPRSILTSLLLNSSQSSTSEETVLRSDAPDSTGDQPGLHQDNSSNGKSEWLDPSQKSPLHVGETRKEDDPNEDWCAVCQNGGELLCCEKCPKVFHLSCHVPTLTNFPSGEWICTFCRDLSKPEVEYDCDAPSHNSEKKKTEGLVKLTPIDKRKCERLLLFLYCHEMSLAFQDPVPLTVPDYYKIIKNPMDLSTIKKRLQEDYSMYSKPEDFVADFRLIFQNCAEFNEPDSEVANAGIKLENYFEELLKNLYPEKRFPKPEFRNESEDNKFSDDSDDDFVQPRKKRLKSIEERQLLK
Compound,ΔTm [1] [°C],ΔTm [2] [°C]
CN(C)CC#Cc1ccc2[nH]c3c(c2c1)-c1nc(N)ncc1CCC3,-1.33,-0.98
Cc1[nH]nc(C(F)(F)F)c1Cc1sc2c(c1C(=O)N1C[C@](C)(O)CO1)c(=O)n(C)c(=O)n2C(C)C,-1.28,-0.8
COc1cc(F)ccc1-c1cc(Nc2cc(CS(C)(=N)=O)ccn2)ncc1F (configuration not stated),0.98,-2.98
O=C(O)Cc1ccc(CCNS(=O)(=O)c2ccc(Cl)cc2)cc1,-1.74,-0.53
C[C@@H]1CN(CC(=O)N2CC(C)(C)c3nc(CO)c(Cc4ccc(F)cc4)cc32)[C@@H](CN2CCOC[C@H]2C)CN1,-1.96,-0.43
CCc1nc(C2CCC2)n2nc(-c3ccccc3)[nH]c(=O)c12,0.07,0.37
Nc1ncnc2c1c(I)cn2[C@@H]1O[C@H](CO)[C@@H](O)[C@H]1O,-1.9,-4
Nc1nccc(-c2c(-c3ccc(F)cc3)ncn2C2CCN(Cc3ccon3)CC2)n1,-2.58,-2.27
COc1cccc(Cn2cc(C(=O)Nc3ccc(C)c(S(=O)(=O)N4CCOCC4)c3)c(-c3ccc(C)cc3)n2)c1,1.27,4.1
N=C(N)NCCC[C@H](NC(=O)C(c1ccccc1)c1ccccc1)C(=O)NCc1ccc(CNC(N)=O)cc1,0.06,0.24
CC(C)NC(=O)[C@H]1CCC[C@H]1Nc1nc(Nc2ccc(CN(C)C)cc2)ncc1Br,-3.19,-4.42
COc1cc(Nc2cnc(C#N)c(O[C@H](C)CN(C)C)n2)ncc1-c1cnn(C)c1,-1.55,-2.76
CCn1c(-c2nonc2N)nc2cncc(C(=O)N3CC[C@H](N)C3)c21,-0.13,-1.91
Cc1nc2ccc(Oc3ccc(F)cc3)cc2c(=O)n1C[C@H]1CCCN(C(C)C)C1,0.67,0.18
CN1C(=O)Cc2ccc(-c3ccc(C[C@@H](C#N)NC(=O)[C@H]4N[C@@H]5CC[C@H]4C5)c(F)c3)cc21,0.1,0.42
N#C/C(=C\c1ccc(O)c(O)c1)C(=O)OCCc1cccs1,-0.61,0.49
N#Cc1cccc(-c2c[nH]c3ncnc(N4CCOCC4)c23)c1,-2.27,-2.93
COc1ccc(F)c(F)c1C(=O)c1cnc(NC2CCN(S(C)(=O)=O)CC2)nc1N,0.74,-1.4
COc1cc(-c2cn(C)c(=O)c3cnccc23)cc(OC)c1CN(C)C,-0.83,0.37
CN(C)C(=O)Cn1cc(-c2ccc(-c3cncc4ccccc34)cc2)cn1,-2.19,0.13
Cc1cc(C)nc(Nc2ncc(C(=O)NCCc3c(C)[nH]c4ccccc34)cn2)c1,-0.8,-1.3
COc1cc(-c2cncc(-c3cnn(C4CCNCC4)c3)c2)cc(OC)c1OC,0.84,-1.81
O=C(CCSCc1ccco1)NNC(=O)N1Cc2ccccc2Oc2ccc(Cl)cc21,-3.5,-1.32
NC1(c2ccc(-c3nc4c(O)ccnn4c3-c3ccccc3)cc2)CCC1,-0.63,-1.89
CN(CCCCCCC1=C(c2cc(F)cc(F)c2)CCCc2cc(O)ccc21)CCCCS(=O)(=O)CCCC(F)(F)F,1.66,1.21

Compound,ΔTm [1] [°C],ΔTm [2] [°C]
CCCCC[C@H](O)/C=C/[C@H]1[C@H](O)CC(=O)[C@@H]1CCCCCCC(=O)O,-1.54,0.28
CC(C)(O)c1cn(-c2ccc(-c3cccc(S(C)(=O)=O)c3)cc2)c(C(C)(C)c2ccccc2Cl)n1,-4.36,-3.39
Cc1cccc(-c2[nH]c(CNc3ccccc3F)nc2-c2ccc3ncnn3c2)n1,-1.53,-2.12
Cc1ccc(NC(=O)c2ccc(CN3CC[C@H](N(C)C)C3)c(C(F)(F)F)c2)cc1Nc1nccc(-c2cncnc2)n1,-1.21,-0.69
CC[C@H](Nc1c(C#N)c(-c2ccc(-c3cccc(C)c3F)cc2)nc2cnccc12)C(=O)O,-2.07,-1.52
Cc1cn([C@@H](C)CC#N)c(=O)c2cc(Cn3nc(C(F)F)cc3Cl)nn12,-0.88,-2.22
O=S(=O)(Nc1ccc(C(O)(C(F)(F)F)C(F)(F)F)cc1)c1cccs1,-2.9,-0.69
Cc1cc(OC2CCS(=O)(=O)CC2)cc(C)c1-c1cccc(COc2ccc(CCC(=O)O)c(F)c2)c1,-5.08,-3.73
Cc1nc2ccc(Cl)cc2c(-c2ccccc2)c1CC(=O)O,-0.84,0.64
O=C(NCc1ccc(F)cc1)C1CCN(S(=O)(=O)c2cc(Cl)cc(Cl)c2)CC1,-0.4,0.44
Cc1cccc(CC(=O)N2CCc3c2ccc(-c2cn(C)c4ncnc(N)c24)c3F)n1,-0.38,-2.22
CC(C)C[C@H](NC(=O)[C@@H](O)[C@H](N)Cc1ccccc1)C(=O)O,-0.66,-0.82
CCOC(=O)C1Cc2ccccc2CN1C(=O)c1ccc(SC)s1 (configuration not stated),-2.7,-3.41
Cc1ccccc1Oc1cc(-n2c(=O)cc(C(F)(F)F)[nH]c2=O)c2ccccc2c1Cl,-1.47,-0.87
CN(c1ccc(C(F)(F)F)cc1)S(=O)(=O)c1ccc(C(=O)Nc2nc(-c3ccccn3)cs2)cc1,6.63,18.6
Cc1cc(-c2cc3ncccc3c(OC[C@H]3CCCNC3)n2)ccc1N(C)C,-2.56,-2.49
Cc1cc(SCc2sc(-c3ccc(C(F)(F)F)cc3)nc2C)ccc1OCC(=O)O,-3.91,-2.79
CC(=O)N1CCC(c2ccc(C(=O)NC3=NCCN3)cc2C(F)(F)F)CC1,-0.26,0.31
CNC(=O)c1cc(C(=O)N[C@H]2[C@@H]3COC[C@@H]32)cc2c1O[C@H](CF)[C@H]2c1ccccc1,,-2.73
CC(C)N(CCCCOCC(=O)O)c1cnc(-c2ccccc2)c(-c2ccccc2)n1,-1.87,-0.66
Cc1cc2c(cc(C(=O)N[C@H](CO)c3ccc(S(=O)(=O)CC(=O)O)cc3)n2C)c(Cl)c1Cl,2.14,-0.18
CC(C)c1cnn2c(NCc3ccccc3)cc(NCCCCCCN)nc12,0.76,-3.25
Nc1c(CC(=O)O)cccc1C(=O)c1ccc(Br)cc1,-0.6,-0.77
CN[C@@H](C)C(=O)N[C@H]1CN(C(=O)CC(C)C)CC[C@H]2CC[C@@H](C(=O)NC(c3ccccc3)c3ccccc3)N2C1=O,-2.41,-2.26

# — ChEMBL document CHEMBL5308504, “Tm Shift (DSF) assay results for EUbOPEN Chemogenomics Library” (2023)
